# Shown is part of a subset that was picked to be rich in hits.
# Pf Dd2 inh: blocks in vitro growth of P. falciparum Dd2; P. falciparum Dd2 growth, SYBR Green, 72 h; AID 1347417; Potency, µM (doses to about 28.9 µM), inactives show at the highest dose activity, negative = inhibition, usual class: inhibitors; 4.3% of 120,000 active; active = well fitted inhibition curve with a large enough effect;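 also: plate controls were DMSO vehicle for no effect and reference drug for full effect; nearly all actives have a fitted effect of over 65% in size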
#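 Infected erythrocytes (Dd2, 0.3% parasitemia, 2.5% hematocrit final) are added to compound in RPMI-1640/Albumax II medium, grown 72 h at 37C in low oxygen, then lysed with saponin/Triton-X containing SYBR Green and read by fluorescence.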
# Numbers without * were called inactive; i = inactive; [ ] = another dose, or the depositor's remark. Potency is read from the fitted curve at half-maximal effect.
SMILES,Pf Dd2 inh
CCOC(=O)CSc1nc2c([nH]c3ccccc32)c(=O)n1-c1ccc(OC)cc1,-3%
CCc1ccc(NC(=O)Cn2nnc(C(=O)NCc3ccc(C)cc3)c2N)cc1,11%
CCc1cccc(NC(=O)c2ccc3c(c2)N(CC)C2CCCCN2C3=O)c1 (stereo not given),4.5µM*
O=C(NC1CCCN(C(=O)C2CC2)C1)c1cccc(Cn2cccn2)c1 (stereo not given),2%
Cc1noc(C)c1[S+](=O)([O-])N1CCC(N2Cc3ccccc3C2=O)CC1,-20%
COc1ccc(C2Cn3nnc(-c4nc(-c5cccnc5)no4)c3CO2)cc1 (stereo not given),-3%
Cc1cc(C)cc(NC(=O)N2CCCC(Cn3cnc4cccnc43)C2)c1 (stereo not given),-11%
COc1ccc(NC(=O)c2sc3nc(C)c(C(=O)Nc4ccc(C)cc4C)c(-c4ccc(C)o4)c3c2N)cc1,8.9µM*
CCc1nc2c(c(-c3ccc(Cl)cc3)n1)CN(Cc1cccc(OC)c1)CC2,10µM*
COc1cc(NC(=O)c2cnc(-c3ccc(C)cc3)nc2-c2ccncc2)cc(OC)c1,-14%
O=C(NCC1CCN(Cc2cccc(F)c2)CC1)c1cc2ccc3cccnc3c2[nH]1,7.1µM*
Cc1cc(-c2cc(C(=O)NCc3c(C)cc(C)[nH]c3=O)c3c(c2)ncn3C)ccn1,-8%[44.1 µM]
CCOc1ccccc1C1NC(=O)N(CC(=O)Nc2cccc(C#N)c2)C2=C1C(=O)OC2 (stereo not given),-14%
COc1ccc(-c2n[nH]c3c2CC(=O)N(CCOc2ccccc2)C3)cn1,-17%[44.1 µM]
O=C(Cn1cccc1-c1nc(-c2ccc(F)cc2)no1)Nc1ccc(Cl)cc1,144%
Cc1nn2c(c1-c1ccccc1C(C)C)N(Cc1cccc(C(=O)O)c1)CCC2,4.5µM*
O=C(NCc1ccccc1)N1CCC2(CCCCO2)CC1,-2%
NCc1cccc(-c2cccc(C(F)(F)F)c2)c1,11µM*
O=C(c1ccc(Cl)cc1)N1CC2(CCCN2Cc2ccc(Cl)cc2)Cc2ccccc21 (stereo not given),10µM*
CN(C)c1ccc(C(CNS(=O)(=O)c2ccc(Cl)cc2)N2CCOCC2)cc1 (stereo not given),-23%
O=C1c2[nH]nc(-c3ccc(F)cc3)c2C(c2ccccc2F)N1c1ccccc1 (stereo not given),-28%
CCc1cn(C[C@H](NC(=O)C2CCC2)C(=O)O)c(=O)[nH]c1=O,-23%[44.1 µM]
O=C(C1CCc2nnc(-c3ccc(Cl)nc3)n21)N1CCCC1 (stereo not given),-2%
CCN(CC)c1cc(C)c2cc(NC(=O)c3cccc(OC)c3OC)ccc2n1,-27%
Cc1cc(=O)n(CC(=O)Nc2ccc(Br)cc2)c(N2CCN(c3ccccc3)CC2)n1,-11%
SMILES,Pf Dd2 inh
NCC1CCCN(Cc2ccc(-c3nc(-c4cccnc4)cc(=O)[nH]3)cc2)C1 (stereo not given),-17%
COc1cccc(CCc2ccccc2C(=O)N2CC[C@](C)(O)[C@H](C)C2)c1,-12%
CCOC(=O)N1CCN(Cc2cccc(OCC(O)CN3CCOCC3)c2)CC1 (stereo not given),1%
COc1cccc(CN2CCc3c(cc(C(=O)NCc4ccccn4)n3C)C2)c1,0.89µM*
COc1ccccc1NC(=O)Cn1c(=O)n(Cc2ccco2)c(=O)c2cccnc21,13%
CC(=O)N1Cc2ccccc2OC2(CCN(C(=O)NC(C)C)CC2)C1,-9%
CCN(CC)S(=O)(=O)c1ccc2oc(C(=O)NCc3ccccc3OC)c(C)c2c1,7.9µM*
Cc1ccc(CNC(=O)NCC(=O)N2CCCCCNC(=O)CC2c2ccccc2)cc1 (stereo not given),-11%
COc1cccc(-c2ccc(C(=O)O)cc2)c1,-1%[44.1 µM]
Cc1ccc(-c2nnc(Nc3ccc(OC(F)(F)Cl)cc3)c3ccccc23)cc1S(=O)(=O)NC(C)(C)CO,13µM*
COc1cccc(-c2ccccc2NC(=O)C2CCN(C/C(C)=C/c3ccccc3)CC2)c1,8.9µM*
CCOc1ccc2nc(N(Cc3cccnc3)C(=O)C3CCCCC3)sc2c1,2.2µM*
Cc1noc(C)c1C(=O)N1CCN(C2CCNCC2)C(=O)C1,28%
Cc1nn2c(c1-c1ccccc1C(N)=O)N(C(=O)Cc1cccc(F)c1)CCC2,13%[44.1 µM]
O=C1Nc2ccccc2C12CCN(Cc1ccsc1)CC2,13%[44.1 µM]
CCc1nc2c(c(-c3ccc(OC)cc3)n1)CCN([S+](=O)([O-])c1c(C)noc1C)CC2,23%
COc1ccc(C2=C(C(C)=O)Sc3nnc(-c4ccc(Cl)cc4)n3N2C(C)=O)cc1OC,1.4µM*
O=C(NCCn1ccn2nc(-c3ccc(F)cc3)cc2c1=O)c1ccc2c(c1)OCO2,i
CC(=O)N1CCC(C(=O)N[C@H]2CCN3C(=O)N(c4ccc(C)cc4)C(=O)[C@@H]3C2)CC1,-1%[44.1 µM]
CCc1noc(-c2cn(C3CCN(C(=O)c4ccc(Cl)s4)CC3)nn2)n1,i
Cc1ccc(NC(=O)Cn2c(-c3cccc(Cl)c3)nc(C)c(CCO)c2=O)cc1,-12%
Cc1ccsc1C(=O)N1CCC(n2cc(-c3nc(-c4ccccc4)no3)nn2)CC1,i
CCC1(CO)CCCN(C(=O)CCc2ccc3c(c2)OCO3)C1 (stereo not given),-12%
Cc1ccc(OCc2ccc(C(=O)N3C[C@H](C4CC4)[C@@H](N)C3)cc2)cc1,10µM*
Cc1ccc(C(=O)N2CCc3cn(C)c4cccc(c34)C2)cc1,-23%
SMILES,Pf Dd2 inh
Cn1nccc1C(=O)N1CCC2(CC1)CC(N(Cc1ccc(F)cc1)C1CC1)CCO2 (stereo not given),-22%
Cc1ccc(NC(=O)CSc2cn(CC(=O)N3CCCCCC3)c3ccccc23)cc1,-2%
CC(=O)N1CCC(N2CCC3(CC2)CN(Cc2ccccc2)CC3CO)CC1 (stereo not given),22%
Cc1cccc(C(=O)N2CCc3cc(CNC(=O)c4ccco4)ccc32)c1,4%
O=C(COc1ccccc1)Nc1ccc2nc(SCC(=O)N3CCOCC3)sc2c1,i
O=C(N[C@@H]1CCOC[C@H]1Oc1ccccn1)c1ccc(N2CCCC2=O)cc1,-6%
COc1ccc(-c2nc3ccccc3n2Cc2ccc(Cl)cc2)cc1,-10%
Cc1cccc(CNC(=O)c2c(C)noc2-c2ccc(C(C)(C)C)cc2)c1,-11%
O=C(NCc1ccc2c(c1)CCN2C(=O)c1ccc(F)cc1)c1ccco1,2.8µM*
Cc1c(Cl)cccc1NC(=O)CN1C(=O)NC2(CCOCC2)C1=O,i
O=S(=O)(Cc1ccccc1)N1CCC(N2CC(OCC3CC3)C23CCOCC3)CC1 (stereo not given),i
CCC(C)OC(=O)/C(C#N)=C\c1ccc(-c2ccccc2Cl)o1 (stereo not given),79%
COc1cc(CNC(=O)C2Cn3cccc3C(=O)N2)cc(OC)c1 (stereo not given),32%
COc1ccc(C(=O)N2C[C@@H]3C[C@H](C2)c2ccc(NS(=O)(=O)c4ccc(NC(C)=O)cc4)c(=O)n2C3)cc1,-16%
CC(C)CN1CCN(C(=O)C2(CCO)CC23CCOCC3)CC1 (stereo not given),2%
Cc1ccc(-c2cn3c(n2)N(C(=O)Cn2ccnc2C)CCC3)cc1,10µM*
Cc1cnc(CC2CCCN(C(=O)COc3ccccc3)C2)n1Cc1ccc(F)cc1 (stereo not given),-23%
CN(C)c1cccc(-c2nccc3c(=O)cc(N4CCOCC4)oc23)c1,-29%[44.1 µM]
CCCNC(=O)N(CCC)CC1CCOC1 (stereo not given),-5%[5.79 µM]
O=C(NCc1cccs1)c1ccc2c(c1)n(Cc1cccc(F)c1)c(=O)c1ccnn12,5.6µM*
CN(C)C[C@@H]1CN(c2ccccn2)C[C@H]1NC(=O)Cn1c(=O)oc2ccccc21,-24%

# High-throughput results as filed in PubChem.
